Measured potencies and affinities stand elsewhere. Inconclusive results are not listed. The source made the active and inactive calls. How the calls were made is not given here.

The values that follow come from PubChem BioAssay.

This assay in a line: non-specific cell cytotoxicity, dose response, cytotoxicity control for PAX8 inhibitor project, plate reader, dry powder samples (AID 743021). The note with it: cell line, non-specific cytotoxicity counter-screen; series mostly up to 35 µM. (In general: Counterscreens check selectivity or assay interference.)
On to `CCC1(O)C(=O)OCc2c1cc1n(c2=O)Cc2cc3c(N)cccc3nc2-1` (stereo not given), for which the outcome was inactive.

As to `CC(C)(C)OC(=O)NCCCC[C@H](NC(=O)c1[nH]cnc1C(=O)N[C@@H](Cc1ccccc1)C(=O)OC(C)(C)C)C(=O)OC(C)(C)C`, the compound was called inactive.

With `CC(=NNC(=S)N1CCC1)c1ccccn1`, the compound was called inactive.

In the case of `CC(=O)Nc1cc(-c2cccc(C(=O)NCCN(C)C)c2)cn2c(-c3cccc(C(F)(F)F)c3)cnc12`, the compound was called inactive.

With `CC(C)C(=O)N1CCN(c2ccc(NC(=O)c3ccc([N+](=O)[O-])o3)cc2)CC1`, the compound was classed as inactive.

Take `O=C(CCCN1C(=O)/C(=C\c2cccc(Br)c2)SC1=S)Nc1cccnc1`: the result was inactive.

As for `CC(C)N1CCc2c(sc(NC(=O)c3ccc([N+](=O)[O-])o3)c2C(N)=O)C1`, the call was inactive.

With `C=CCNC(=S)N/N=C(\C)c1ccccn1`, the compound was classed as inactive.

In the case of `CS(=O)(=O)Nc1ccc2c(c1)[C@@H]1C[C@@H](CC(=O)NCc3ccc(Oc4ccccc4)cc3)O[C@@H](CO)[C@@H]1O2`, the outcome was inactive.

Consider `CCC(=O)OCCNc1cc(Sc2nccn2C)c2nonc2c1[N+](=O)[O-]`, for which the compound was classed as inactive.

`COc1ccccc1-n1cc([C@@H]2C[C@H]3CN(c4ccccc4)C(=O)[C@]34CCCN24)cn1`: the outcome was inactive.

For `COc1cc(-c2cnc3c(NC=O)cc(-c4ccc(C)cc4)cn23)cc(OC)c1OC`, the compound was called inactive.

`CC(=NNC(=S)N1CCN(C2CCCCCC2)CC1)c1ccccn1`: the outcome was inactive.

As for `N#Cc1c(N)n(C2OC(CO)C(O)C2O)c2ncnc(N)c12` (stereo not given), the outcome was inactive.

For `CC(C)(C)C(=O)Nc1ccc(NC(=O)c2ccco2)nc1`, the compound was called inactive.

Turning to `NC(=O)c1ccsc1NC(=O)c1ccc([N+](=O)[O-])o1`, the compound was classed as inactive.

On to `Cn1cc(C2=C(c3ccc(Cl)cc3Cl)C(=O)NC2=O)c2ccccc21`, for which the compound was called inactive.

Consider `C[C@H]1CCCCO[C@H](CN(C)C(=O)Nc2ccc(C(F)(F)F)cc2)[C@@H](C)CN([C@@H](C)CO)C(=O)c2cc(NC(=O)Nc3ccc(F)cc3)ccc2O1`, for which the outcome was inactive.

Regarding `CC(=O)NC(c1ccc2ccccc2c1)c1ccc2cccnc2c1O` (stereo not given), the compound was called inactive.

Take `Cc1ccc2nc(C)cc(Nc3ccc([N+](=O)[O-])cc3)c2c1`: the call was inactive.

Take `CCS(=O)(=O)N1Cc2ccccc2CC1C(=O)Nc1nnc(SCc2c(Cl)cccc2Cl)s1` (stereo not given): the compound was classed as inactive.

With `CCS(=O)(=O)c1ncc(Cl)c(C(=O)Nc2ccc(S(=O)(=O)N3CCCC(C)C3)cc2)n1` (stereo not given), the result was inactive.

For `COc1c(C=O)c2c(c(OC)c1OC)-c1ccc(OC)c(=O)cc1C(NC(C)=O)CC2` (stereo not given), the compound was called inactive.

As to `COc1ccc(OC)c(-c2nnc3n2N=C(c2ccc(OC)c(OC4CCOC4)c2)CS3)c1` (stereo not given), the call was inactive.

Consider `COc1cc(C2C3=C(Nc4ncnn42)c2ccccc2CC3)cc(OC)c1OC` (stereo not given), for which the result was inactive.

For the compound `Cn1nnnc1Sc1ncnc2scc(-c3cccc(F)c3)c12`, the compound was called inactive.

With `Cc1ccc(S(=O)(=O)N(C)C[C@@H]2Oc3ccc(NC(=O)Nc4ccc(C(F)(F)F)cc4)cc3CC(=O)N([C@H](C)CO)C[C@@H]2C)cc1`, the result was inactive.

Regarding `COc1ccccc1NS(=O)(=O)c1cccc(C(=O)N/N=C/c2ccc([N+](=O)[O-])o2)c1`, the result was inactive.

Take `CCOCCCNC(=O)c1ccc2c(c1)N=C(CC)c1cc(Br)ccc1S2`: the compound was called inactive.

Take `C[C@@H]1CCCCO[C@@H](CN(C)CC2CCCCC2)[C@H](C)CN([C@H](C)CO)C(=O)c2cc(NS(=O)(=O)c3ccc(Cl)cc3)ccc2O1`: the result was inactive.

`COc1cc(/C=C2\COC/C(=C\c3cc(OC)c(OC)c(OC)c3)C2=O)cc(OC)c1OC`: the result was inactive.

As to `N#CC1(NC(=O)Cn2ncc(Cl)c(Cl)c2=O)CCCCC1`, the result was inactive.

As for `C#CCN(C[C@@H]1[C@@H](OC(=O)NCc2ccc(OC)c(OC)c2)[C@@H](OC(=O)NCc2ccc(OC)c(OC)c2)Cn2c(=O)ccc(=O)n21)S(=O)(=O)c1ccc(C)cc1`, the compound was classed as inactive.

For the compound `Cc1cccc(C2(c3cccc(C)c3)CC2C(=O)Nc2ccc([N+](=O)[O-])cc2O)c1` (stereo not given), the result was inactive.

As to `Cn1nnnc1Sc1ncnc2scc(-c3cccc4c3sc3ccccc34)c12`, the compound was classed as inactive.

Consider `CCOC(=O)c1cnc2ccc(C(=O)OC)cc2c1Nc1ccc(C(=O)O)cc1`, for which the compound was classed as inactive.

Take `CC(=O)N1CCc2c(sc(NC(=O)c3ccc([N+](=O)[O-])o3)c2C#N)C1`: the compound was classed as inactive.

For `Oc1c(I)cc(I)c2cccnc12`, the compound was classed as inactive.

As to `COc1cc(/C=N/NS(=O)(=O)c2ccc(C)cc2)ccc1OCc1ccc(C(=O)O)cc1`, the result was inactive.

On to `CNC[C@@H](CC1CCCCC1)NC[C@H](CC(C)C)NCCc1cccc(C(F)(F)F)c1`, for which the outcome was inactive.
